BoNT-F LC inh = BoNT F light chain protease inhibition | 360,000 tested, 0.22% active | Multiplex microsphere protease cleavage assay, flow cytometry | inhibition, % at 10 µM; in the data active = inhibition above about 35%, passing the limit was not always enough; inconclusive = no clear call, values can overlap the other calls
Anthrax LF prot = anthrax lethal factor protease inhibition. P15917. multiplex microsphere protease cleavage assay, LF. inhibition, % at 10 µM. 360,000 tested, 0.12% active. AID 588501
Target sequence (P15917 whole entry, looked up): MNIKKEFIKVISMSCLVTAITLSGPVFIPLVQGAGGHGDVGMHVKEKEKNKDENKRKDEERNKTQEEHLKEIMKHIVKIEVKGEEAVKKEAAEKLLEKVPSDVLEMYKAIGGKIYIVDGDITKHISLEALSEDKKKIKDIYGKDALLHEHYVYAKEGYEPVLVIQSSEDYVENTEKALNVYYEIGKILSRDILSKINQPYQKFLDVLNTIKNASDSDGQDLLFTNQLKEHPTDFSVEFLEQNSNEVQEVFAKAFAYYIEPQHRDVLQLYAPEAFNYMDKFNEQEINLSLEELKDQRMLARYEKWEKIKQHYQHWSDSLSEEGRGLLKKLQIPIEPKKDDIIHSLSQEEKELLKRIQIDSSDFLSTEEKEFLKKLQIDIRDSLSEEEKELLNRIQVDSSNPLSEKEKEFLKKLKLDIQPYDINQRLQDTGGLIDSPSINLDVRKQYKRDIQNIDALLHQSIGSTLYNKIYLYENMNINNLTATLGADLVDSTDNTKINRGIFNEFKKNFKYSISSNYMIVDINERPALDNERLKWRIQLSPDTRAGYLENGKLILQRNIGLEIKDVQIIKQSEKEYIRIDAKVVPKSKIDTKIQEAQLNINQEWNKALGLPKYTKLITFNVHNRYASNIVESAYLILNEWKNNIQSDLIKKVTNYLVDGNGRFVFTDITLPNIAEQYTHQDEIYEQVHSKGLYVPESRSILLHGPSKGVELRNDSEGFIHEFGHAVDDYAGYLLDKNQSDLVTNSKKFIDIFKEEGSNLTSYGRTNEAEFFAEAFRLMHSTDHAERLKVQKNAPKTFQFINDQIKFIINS
Autofluor counter = flagged as autofluorescent in microsphere protease counterscreen; fluorescence intensity (no concentration beside the values); compound autofluorescence counterscreen, microsphere flow cytometry; active compounds read high; 360,000 tested, 3.1% active; in the data active = fluorescence intensity above about 16000; inconclusive = no clear call, values can overlap the other calls
BoNT-A LC inh2 = BoNT A light chain protease inhibition; 360,000 tested, 0.17% active; AID 588499; inhibition, % at 10 µM; multiplex microsphere protease substrate cleavage, flow cytometry
CCHFV vOTU inh = blocks the CCHF virus ovarian tumor domain protease; inhibition, % at 11.5 µM; 370,000 tested, 0.55% active; CCHFV vOTU protease, Pep-AMC fluorescence; in the data active = inhibition above about 30%
SARS 3CLpro inh-1 = SARS-CoV 3CLpro protease inhibition | P0C6X7 | recombinant SARS-CoV 3CLpro, quenched FRET peptide cleavage | inhibition, % at 6 µM | 290,000 tested, 0.14% active | AID 1706; in the data active = inhibition above about 12%
SARS 3CLpro inh-2 = confirmation of SARS coronavirus 3C-like protease inhibitors. shares compounds with SARS 3CLpro inh-1. QFRET protease activity assay, 3CLpro. inhibition, % at 6 µM. 380 tested, 36% active. AID 1879; in the data active = inhibition above about 13%
Large screens that a line does not name were inactive (follow-up assays come after a bar, where shown). Hits are enriched below; roughly 3.9% of the tested compounds scored in any of these assays. Cut-off read from the data, not from the text of the source, unless noted: active = inhibition above about 30%; inconclusive = no clear call, values can overlap the other calls; inactive = below that.

Cn1ncc(Cl)c1C(=O)Nc1ccc2c(c1)OCO2	SARS 3CLpro inh-1 13 | SARS 3CLpro inh-2 inactive
CNC(=O)C[C@@H]1CC[C@@H]2[C@H](COc3ccc(NC(=O)c4cccc(F)c4)cc3C(=O)N2C)O1	none (no result: BoNT-F LC inh, Anthrax LF prot, Autofluor counter, BoNT-A LC inh2, SARS 3CLpro inh-1)
COc1ccc2c(c1)[C@@]1(OCCC=C[C@H]1C)C(=O)N2Cc1ccc(F)cc1	none (no result: BoNT-F LC inh, Anthrax LF prot, Autofluor counter, BoNT-A LC inh2, SARS 3CLpro inh-1)
C=CCNC(=O)CSc1nc2c(c(=O)[nH]1)CCCC2	none (no result: BoNT-F LC inh, Anthrax LF prot, Autofluor counter, BoNT-A LC inh2, SARS 3CLpro inh-1)
COc1ccc2c(c1)C(=O)C(=O)N2CC1COc2ccccc2O1 (centres undefined)	SARS 3CLpro inh-1 35 | SARS 3CLpro inh-2 40
CCn1nc(NS(=O)(=O)c2ccccc2)c2cc3cc(C)ccc3nc21	SARS 3CLpro inh-1 12 | SARS 3CLpro inh-2 inactive
CCCCN1C(=O)C2C3C=CC(C2C1=O)C1C2C(=O)N(CCCC)C(=O)C2C31 (centres undefined)	none
O=C(N[C@@H](Cc1ccc(Br)cc1)C(=O)O)OCC1c2ccccc2-c2ccccc21	SARS 3CLpro inh-1 12 | SARS 3CLpro inh-2 inactive
O=C(c1ccco1)N(CC1CCCO1)c1nc(-c2ccccc2)cs1 (centres undefined)	none
O=C(N[C@@H](Cc1cccnc1)C(=O)N1CCC[C@H]1C(=O)NC1CCCC1)C1CCCC1	none (no result: BoNT-F LC inh, Anthrax LF prot, Autofluor counter, BoNT-A LC inh2, SARS 3CLpro inh-1)
OC(CNCc1ccccc1)Cn1ccc2ccccc21 (centres undefined)	none
O=C(Oc1cccnc1)c1ccc(Cl)cc1	SARS 3CLpro inh-1 24 | SARS 3CLpro inh-2 34
CN(C)CC(=O)N[C@@H]1C[C@@H]2O[C@@H](CO)CC[C@@H]2O[C@@H]1CCc1ccc(-c2ccc(F)cc2)cc1	none (no result: BoNT-F LC inh, Anthrax LF prot, Autofluor counter, BoNT-A LC inh2, SARS 3CLpro inh-1)
CCc1cccc(NC(=O)C2CCCN(S(=O)(=O)c3cnc[nH]3)C2)c1 (centres undefined)	none
COCCCNC(=O)C[C@H]1C[C@@]2(C(=O)OC)C(=C[C@H](C3CCCC3)O[C@@H]2C)N(CCc2ccc(OC)c(OC)c2)C1=O	none (no result: BoNT-F LC inh, Anthrax LF prot, Autofluor counter, BoNT-A LC inh2, SARS 3CLpro inh-1)
CCn1c(COc2ccccc2)nnc1SCC(=O)C(C)(C)C	SARS 3CLpro inh-1 15 | SARS 3CLpro inh-2 inactive
CNc1ccc(Br)cc(C(=O)/C=C/c2ccc3c(c2)OCO3)c1=O	SARS 3CLpro inh-1 13 | SARS 3CLpro inh-2 inactive
O=C(NC(NC(=S)Nc1cccc(Cl)c1)C(Cl)(Cl)Cl)OCc1ccccc1 (centres undefined)	SARS 3CLpro inh-1 13 | SARS 3CLpro inh-2 inactive
CCOC(=O)C1=C(C)N=c2s/c(=C\c3ccc(OCC(=O)O)cc3)c(=O)n2C1c1ccccc1 (centres undefined)	none
CC1CCN(c2ccc3nnc(CCC(=O)NCCCOC(C)C)n3n2)CC1	SARS 3CLpro inh-1 16 | SARS 3CLpro inh-2 inactive
O=C1c2cccnc2-c2ncccc21	none
CC(C)(C)OC(=O)NCc1ccc(CNC(=O)c2[nH]cnc2C(=O)N[C@@H](Cc2ccccc2)C(=O)OC(C)(C)C)cc1	SARS 3CLpro inh-1 15 | SARS 3CLpro inh-2 inactive
CCCCC(=O)Nc1ccc2c(c1)nc1n2CCSC1	none
O=C(c1ccc(F)cc1)c1c[nH]c(C(=O)NCCCN2CCOCC2)c1	none
COC(=O)[C@]12C[C@H](CC(=O)N3CCSCC3)C(=O)N(Cc3cccc4ccccc34)C1=C[C@H](C1CCCC1)O[C@@H]2C	none (no result: BoNT-F LC inh, Anthrax LF prot, Autofluor counter, BoNT-A LC inh2, SARS 3CLpro inh-1)
Cc1cccc(NS(=O)(=O)c2nnc(NC(=O)c3ccc(Cl)cc3)s2)c1	SARS 3CLpro inh-1 13 | SARS 3CLpro inh-2 inactive
CC(=O)NC1C(=O)N(CCN2CCOCC2)c2ccc(Br)cc21 (centres undefined)	SARS 3CLpro inh-1 14 | SARS 3CLpro inh-2 47
C/C(=N\N=C(/N)SC1CC(=O)N(c2ccc(Cl)cc2)C1=O)c1cccs1 (centres undefined)	SARS 3CLpro inh-1 13 | SARS 3CLpro inh-2 inactive
Cn1c(=O)cc(SCC(=O)Nc2ccc3c(c2)OCO3)c2ccccc21	none
C=CCc1c(C)nc2c(C)cccc2c1SC(=N)N	BoNT-F LC inh inconclusive, SARS 3CLpro inh-1 16 | SARS 3CLpro inh-2 inactive
Cc1cc(C(=O)NC(=S)Nc2cccc(NC(=O)C(C)C)c2)ccc1[N+](=O)[O-]	none
CC(C)(C)OC(=O)NCc1ccc(CNC(=O)c2[nH]cnc2C(=O)N[C@@H](Cc2ccccc2)C(=O)OCc2ccccc2)cc1	SARS 3CLpro inh-1 14 | SARS 3CLpro inh-2 inactive
CCOc1ccc2c(c1)C(=O)C(=O)N2CC1COc2ccccc2O1 (centres undefined)	SARS 3CLpro inh-1 58 | SARS 3CLpro inh-2 60
C=CCN(Cc1ccc2c(c1)OCO2)C(C#Cc1ccccc1)c1ccccc1C(F)(F)F (centres undefined)	none (no result: BoNT-F LC inh, Anthrax LF prot, Autofluor counter, BoNT-A LC inh2, SARS 3CLpro inh-1)
O=C(Cc1ccc(Cl)c(Cl)c1)Nc1cccnc1	SARS 3CLpro inh-1 23 | SARS 3CLpro inh-2 21
CCc1nnc(NS(=O)(=O)c2ccc(NC(=O)/C=C/c3ccc(F)cc3)cc2)s1	SARS 3CLpro inh-1 13 | SARS 3CLpro inh-2 inactive
CCn1nc(NS(=O)(=O)c2ccc([N+](=O)[O-])cc2)c2cc3cccc(C)c3nc21	SARS 3CLpro inh-1 12 | SARS 3CLpro inh-2 inactive
CN(C)[C@@H]1CCN(c2ccc3c(c2)O[C@@H]2CCN(C2)S3(=O)=O)C1	none (no result: BoNT-F LC inh, Anthrax LF prot, Autofluor counter, BoNT-A LC inh2, SARS 3CLpro inh-1)
Cc1cccc(NS(=O)(=O)c2nnc(NC(=O)c3cccc(C)c3)s2)c1	SARS 3CLpro inh-1 12 | SARS 3CLpro inh-2 inactive
O=C(CCl)Nc1ccccc1C(=O)c1ccccc1	SARS 3CLpro inh-1 13 | SARS 3CLpro inh-2 inactive
